# TRPM1 prom inh: inhibitors of MITF-driven TRPM1 promoter in melanoma cells | SK-MEL-5 TRPM1 promoter luciferase, 24 h | inhibition, % at 12.5 µM | 330,000 tested, 0.83% active;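 active means mean inhibition across replicates of 60% or more, whatever share of single replicates reaches that level; inconclusive means some that reach 60%, reason not given; inactive means mean inhibition across replicates below 60%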
# EWS-Fli inh: EWS/Fli transcriptional activity inhibition. A673 NR0B1-luciferase reporter, viability-normalised. 350,000 tested, 0.67% active. AID 651661. inhibition, % at 12.6 µM;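 active means mean inhibition of at least 50% after viability correction, with every replicate also passing that limit; inconclusive means mean reaches 50% but only one of two replicates passes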;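 further: firefly luciferase signal divided by Alamar Blue viability fluorescence both relative to DMSO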
# PAX8 inh HTS: PAX8 transcriptional activity inhibition. inhibition, % at 12.6 µM. 360,000 tested, 1.2% active. RMG-I TPO-luciferase reporter, SteadyGlo, 24 h. AID 652154;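 active means mean replicate inhibition at least 60% with every replicate also reaching 60%; inconclusive means only one of the two criteria is met; inactive means mean below 60% and not all replicates reaching 60%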;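 further: luciferase light reporting Pax8 driven TPO promoter activity; plate controls were median of neutral control wells for no effect and mitoxantrone controls for full effect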
# LGR2 inh: Drosophila LGR2 receptor signaling inhibition; HEK293 LGR2, CRE-luciferase, bursicon-stimulated, 4 h; inhibition, % at 9.99 µM; 380,000 tested, 0.35% active; AID 720647;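 active means drop in luminescence signal, shown as inhibition above about 50% in the replicate tests, limit read from the data, passing the limit was not always enough; inconclusive means probably only some replicates passing the limit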;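 further: agonist challenge used bursicon conditioned medium at about half maximal strength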
# PGC1a acetyl inh: PGC1a acetylation modulation, inhibitor mode; U2OS PGC1a acetylation, AlphaScreen anti-acetyl-lysine; with virally co-expressed GCN5 acetyltransferase; inhibition, % at 15.6 µM; 350,000 tested, 0.17% active;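 active means every replicate shows inhibition of at least 40%; inconclusive means mean inhibition at least 40% but some replicate below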;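 further: 0% = neutral control wells and 100% = positive control wells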
# LMP1 NFkB inh: Epstein-Barr LMP1 NF-kappaB reporter inhibition; inhibition, % at 12.5 µM; 350,000 tested, 0.69% active; AID 504558; LMP1-induced NF-kappaB luciferase reporter cells, luminescence; in the data active means inhibition above about 41%; inconclusive means no clear call, values can overlap the other calls;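 further: 0% = neutral control wells and 100% = reference inhibitor control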
# Numbers without * were called inactive; ? = inconclusive; · = no result shown. Most compounds without a hit are left out; they make up all but 2.2% or so of the library.
SMILES,TRPM1 prom inh,EWS-Fli inh,PAX8 inh HTS,LGR2 inh,PGC1a acetyl inh,LMP1 NFkB inh
C[C@H](CO)N1C[C@H](C)[C@@H](CN(C)Cc2ccc(-c3ccccc3)cc2)Oc2ccc(NC(=O)Nc3ccc(C(F)(F)F)cc3)cc2CC1=O,·,7,68*,24,-12,·
O=c1c([N+](=O)[O-])cn(Cc2ccccc2)c(=O)n1Cc1ccccc1,16,1,-8,25,16,68*
Cc1noc(C)c1S(=O)(=O)Nc1ccc2c(c1)C(=O)N([C@H](C)CO)C[C@@H](C)[C@@H](CN(C)Cc1ccc(C(=O)O)cc1)OCCCC[C@@H](C)O2,·,-16,4,-12,-8,·
Cc1ccccc1-n1ncc2c([N+](=O)[O-])cc([N+](=O)[O-])cc21,67*,·,·,3,-1,-2
COc1cccc(C(=O)Nc2ccc3c(c2)OC[C@@H](C)N(CC2CC2)C[C@H](C)[C@H](OC)CN(C)C3=O)c1,·,3,·,?,5,·
O=C1/C(=C/c2ccncc2)SC(=S)N1Cc1ccccc1,21,37,40,39,·,43*
O=C(C[C@H]1CC[C@H]2[C@@H](COC[C@H](O)CN2Cc2ccc(Oc3ccccc3)cc2)O1)N1CCN(c2ccccc2)CC1,·,19,45,0,-19,·
CN(C)C1CCN(Cc2cc(COCc3ccccc3)c3cccnc3c2O)C1 (configuration not stated),73*,·,·,·,·,29
C[C@H]1CCCCO[C@@H](CN(C)S(=O)(=O)c2ccc(Cl)cc2)[C@@H](C)CN([C@@H](C)CO)C(=O)c2cc(NS(=O)(=O)c3ccccc3)ccc2O1,·,8,?,29,6,8
CNc1cncc(-c2cc(C)c(O)c(C)c2)n1,·,52*,-15,-22,0,·
CCCCC1(CO)C(=O)N(c2ccccc2)N(c2ccccc2)C1=O,-5,0,1,5,-3,-5
CCCNC(=O)Nc1ccc2c(c1)C(=O)N(C)[C@@H]1CC[C@@H](CC(=O)OC)O[C@H]1CO2,·,5,-7,4,1,·
C[C@H](CO)N1C[C@H](C)[C@H](CN(C)Cc2ccc(Oc3ccccc3)cc2)Oc2ccc(NC(=O)Cc3ccccc3)cc2CC1=O,·,9,47,-17,4,·
Cc1ccc(/C=C2/Sc3ccc(C(=O)NCCN4CCOCC4)cc3NC2=O)cc1,-20,·,-5,11,·,3
O=C(Nc1cc(F)ccc1F)N[C@@H]1C=C[C@H](CC(=O)N2CCc3ccccc3C2)O[C@H]1CO,·,6,3,-4,11,·
Cc1ccccc1-c1ccc2c(c1)O[C@@H](CN(C)Cc1ccncc1)[C@H](C)CN([C@H](C)CO)S2(=O)=O,·,66*,·,0,-10,·
O=C(/C=C/c1ccccc1F)c1cccc([N+](=O)[O-])c1,30,·,-17,4,·,45*
C[C@H](CO)N1C[C@H](C)[C@H](CN(C)CC2CCCCC2)Oc2ccc(NC(=O)CCCN(C)C)cc2CC1=O,·,2,-5,11,-7,·
Cc1cccc(OCc2n(CC(=O)OC3CC(C)CCC3C(C)C)c3ccccc3[n+]2C)c1 (configuration not stated),96*,·,·,·,-38,-15
O=C(Nc1cccc([N+](=O)[O-])c1)c1ccc([N+](=O)[O-])o1,·,42,?,13,·,-13
O=C(C[C@@H]1CC[C@@H](NC(=O)C2CC2)[C@@H](CO)O1)NCCCN1CCOCC1,·,-10,-13,7,3,·
Nc1nc(N)c2c(ccc3c2ccn3Cc2cccc([N+](=O)[O-])c2)n1,·,39,117*,3,·,·
CCn1c(=N)n(CC(=O)c2ccc(Br)s2)c2ccccc21,-39,-55,-3,5,-2,-17
c1ccc(COc2cccc(-c3cc4nc(NCCc5ccncc5)ccn4n3)c2)cc1,·,-4,7,45,·,·
COc1ccc2c3c(n(C)c2c1)[C@@H](CO)N(C(=O)C1CCCC1)CC31CCN(CC2CCCC2)CC1,·,6,-18,-8,·,·
COc1ccc(S(=O)(=O)Nc2ccc3c(c2)CC(=O)N([C@H](C)CO)C[C@@H](C)[C@@H](CN(C)C(=O)Nc2ccc(F)cc2)O3)cc1,·,7,-17,-17,3,·
CC(C)=CCN(C(=O)C#Cc1ccccc1)[C@H](CO)c1ccccc1,·,42,105*,·,-4,·
